Experimental findings from PubChem BioAssay (Tox21) are described below.

Values joined by “and” are separate entries in the source; they are usually repeats but may differ in a detail not shown here. Identical values can stand only once. Results filed as inconclusive are left out. Active and inactive are the calls of the source. Unless noted, the call rests on the fitted dose curve; in most records, active means well fitted curve in the direction sought with a large enough effect in the repeat runs; inconclusive means weak or mixed curves; inactive means no such curve, though single readings can be large; an effect the other way counts as inactive or inconclusive.

A short description of experiment [1]: qHTS assay for small molecule agonists of the p53 signaling pathway (AID 651631; calls by dose curve; further: nearly all actives have a fitted effect of over 15% in size; further: potency means the concentration at half of the fitted maximal effect). A digest of the protocol: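 Testing took place in human colorectal HCT-116 cells with stable p53RE-driven beta-lactamase. After 16 h of compound exposure at 37 °C, a FRET substrate was added and fluorescence recorded 2 h later.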
(In qHTS, concentration-response curves come from the screen itself.)

The nature of experiment [2]: qHTS assay for small molecules that induce genotoxicity in human embryonic kidney cells expressing luciferase-tagged ATAD5 (AID 651632). Further: nearly all actives have a fitted effect of over 15% in size. Further: potency means the concentration at half of the fitted maximal effect. A digest of the protocol:
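A rise in luciferase signal from ATAD5-tagged HEK293T cells marks genetic stress. Cells were exposed to compounds for 16 hr at 37C, 5% CO2, then luciferase was quantified after a 30 min room-temperature incubation with Amplite.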

Experiment [3] can be described thus: qHTS assay for small molecules that induce genotoxicity in human embryonic kidney cells expressing luciferase-tagged ATAD5 - cell viability (AID 651634; calls by dose curve; further: nearly all actives have a fitted effect of over 25% in size). The procedure, abridged: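 Cytotoxicity counter-readout: after 15.5 hr compound treatment at 37C, live-cell protease activity in ATAD5-luciferase HEK293T cells measured by CellTiter-Fluor fluorescence, 30 min development at 37C.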

A short description of experiment [4]: qHTS assay for small molecule disruptors of the mitochondrial membrane potential - cell viability (AID 720634; calls by dose curve; further: nearly all actives have a fitted effect of over 20% in size; further: potency means the concentration at half of the fitted maximal effect). The procedure, abridged: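 Cytotoxicity was quantified from ATP content by CellTiter-Glo luminescence in the same wells as the MMP dye read-out. HepG2 (2,000 cells/well) were plated overnight and exposed to compounds for 1 hr at 37 C.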
Experiment [5] in a line: qHTS assay to test for compound auto fluorescence at 590 nm (red) in HepG2 cells (AID 720674). A digest of the protocol: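 HepG2 cells, 2,000 per well in MEM with 10% FBS, attached overnight at 37 C, then got 23 nL compound or DMSO. After 1 hr at 37 C, 5% CO2, red fluorescence was read at 540/590 nm against Rose Bengal sodium as reference.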
The nature of experiment [6]: qHTS assay to test for compound auto fluorescence at 535 nm (green) in HepG2 cells (AID 720675).
The nature of experiment [7]: qHTS assay to test for compound auto fluorescence at 460 nm (blue) in HEK293 cells (AID 720678). The procedure, abridged:
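HEK293, 2,000 cells/well, 10% dialyzed FBS; attach 4-5 hr 37C; pin compound or DMSO; o/n 37C/5% CO2; fluorescence 405/460 nm; triamterene-equivalent units.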

A short description of experiment [8]: qHTS assay to test for compound auto fluorescence at 590 nm (red) in HEK293 cells (AID 720679). A digest of the protocol:
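Intensity at 540nm excitation and 590nm emission is reported as Rose Bengal sodium-equivalent autofluorescence. Measurements followed overnight exposure (37C, 5% CO2) of HEK293 cells, 2,000 per well, to 23 nL compound.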

The nature of experiment [9]: qHTS assay for small molecule agonists of the p53 signaling pathway - cell viability (AID 651633; calls by dose curve; further: series mostly up to about 83 µM; nearly all actives have a fitted effect of over 30% in size). The procedure, abridged: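 p53RE-bla cells were treated with compound for 16 hours at 37 C. Cytotoxicity was then measured as CellTiter-Glo luminescence after 30 min at room temperature.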
Experiment [10] is described as follows: qHTS assay for small molecule disruptors of the mitochondrial membrane potential (AID 720635). Further: potency means the concentration at half of the fitted maximal effect. The procedure, abridged: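 HepG2 cells exposed to compound 1 hr at 37C, then Mito-MPS dye 30 min. Ratio read of aggregate (540/590 nm) versus monomer (490/535 nm) fluorescence.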

As for `CCCCNC(N)=O`, the Potency entry in [1], in experiment [2], in [3], in experiment [4] and in experiment [7] was “inactive” in each case. Further, the compound was called inactive in experiment [5], in [6] and in experiment [8].
As for `CCc1ccc(O)cc1`, the Potency result in experiment [1], in experiment [2], in experiment [3] and in [4] was “inactive” each time. Moreover, the compound was called inactive in experiment [5], in experiment [6] and in [8].
Regarding `Cc1cc(Cc2ccc(N)c(C)c2)ccc1N`, the Potency result in experiment [1], in experiment [2], in [9], in [3] and in [7] was “inactive” throughout. Further, the compound was classed as inactive in experiment [5], in experiment [6] and in experiment [8].
For the compound `COCC(C)O` (stereo not given), the Potency result in experiment [1], in experiment [2], in [3], in experiment [4] and in experiment [7] was “inactive” throughout. Also, the call in experiment [5] and in experiment [6] was inactive.
On to `CNC[C@H](O)[C@@H](O)[C@H](O)[C@H](O)CO`, for which the Potency entry in [1], in experiment [2], in experiment [3], in [4] and in experiment [10] was “inactive” in each case. The compound was classed as inactive in experiment [5], in [6] and in experiment [8].
As to `Cc1ccc(N)c(S(=O)(=O)O)c1`, the Potency result in experiment [1], in [2], in experiment [9], in experiment [3] and in experiment [4] was “inactive” in each case. The compound was classed as inactive in [5], in experiment [6] and in [8].
Consider `O=[N+]([O-])C(CO)(CO)CO`, for which the Potency entry in experiment [1], in experiment [2], in experiment [9] and in experiment [3] was “inactive” throughout. Also, the compound was called inactive in experiment [5] and in experiment [6].
Take `CC(=O)Nc1ccc(C(=O)O)cc1`: the Potency result in [1], in [2], in experiment [3], in experiment [4], in experiment [10] and in [7] was “inactive” in each case. In addition, the result in [5], in experiment [6] and in [8] was inactive.
For `COC(=O)Nc1nc2ccc(Sc3ccccc3)cc2[nH]1`, the Potency in [1] was 114 nM (active) and 68.6 nM (active); in experiment [2] it was 4.03 µM (active) and 12.2 µM (active). Further, the Potency entry in [9], in experiment [3] and in experiment [4] was “inactive” in each case. For the same compound, the result in [5], in [6] and in [8] was inactive.
As for `CC1(C)CC(N=C=O)CC(C)(CN=C=O)C1` (stereo not given), the Potency entry in [1], in experiment [2], in experiment [3], in experiment [4] and in experiment [7] was “inactive” throughout. Besides, the compound was called inactive in [5] and in [6].
Take `C=CC(=O)OCCCCCCCC(C)C`: the Potency result in [1], in [2], in experiment [3], in experiment [4] and in [7] was “inactive” each time. Besides, the call in experiment [5], in experiment [6] and in experiment [8] was inactive.
In the case of `O=C(c1ccc(O)cc1)c1ccc(O)cc1O`, the values for the Potency in experiment [1] and in [4] were 27.6 µM (active) and 55 µM (active), respectively. In addition, the Potency result in experiment [2], in experiment [9], in experiment [3] and in experiment [7] was “inactive” in each case. The result in [5], in [6] and in experiment [8] was inactive.
For `NCCc1ccc(O)c(O)c1`, the Potency entry in [1], in [2], in [3], in experiment [4] and in experiment [7] was “inactive” each time. The call in experiment [5], in experiment [6] and in experiment [8] was inactive.
For the compound `C=C(C)C(=O)OCCC[Si](OC)(OC)OC`, the Potency result in experiment [1], in experiment [2], in experiment [3], in experiment [4] and in experiment [7] was “inactive” each time. Besides, the outcome in experiment [5], in experiment [6] and in experiment [8] was inactive.
Regarding `Oc1ccc(OCc2ccccc2)cc1`, the Potency in experiment [1] was 9.02 µM (active); in experiment [2] it was 12.7 µM (active); in [10] it was 10.1 µM (active) and 23.8 µM (active). The Potency entry in [3], in experiment [4] and in experiment [7] was “inactive” each time. Further, the compound was called inactive in experiment [5], in experiment [6] and in [8].
Consider `CCCCC/C=C\C/C=C\CCCCCCCC(=O)OC`, for which the Potency result in [1], in experiment [2], in experiment [9], in experiment [3] and in [4] was “inactive” throughout. For the same compound, the outcome in experiment [5], in experiment [6] and in experiment [8] was inactive.
Turning to `OCC1CCCO1` (stereo not given), the Potency entry in [1], in experiment [2], in [3], in [4], in experiment [10] and in experiment [7] was “inactive” each time. Moreover, the compound was called inactive in experiment [5], in experiment [6] and in experiment [8].
With `O=C(O)c1cc(-c2ccccc2)nc2ccccc12`, the Potency result in experiment [1], in experiment [2], in experiment [3] and in [4] was “inactive” in each case. In addition, the call in experiment [5] and in experiment [6] was inactive.
Regarding `Cc1ccc(C)c(C)c1`, the Potency entry in experiment [1], in [2], in experiment [3], in experiment [4] and in [7] was “inactive” each time. For the same compound, the outcome in experiment [5], in experiment [6] and in experiment [8] was inactive.
Turning to `CCCCC(CC)C(=O)OCCOCCOCCOC(=O)C(CC)CCCC` (stereo not given), the Potency result in [1], in experiment [2], in [9], in [3] and in [4] was “inactive” in each case. The result in experiment [5], in [6] and in experiment [8] was inactive.
Turning to `Oc1c(Cl)cc(Cl)c(Cl)c1Cl`, the Potency in experiment [1] is 16.9 µM (active). The Potency entry in experiment [2] was “inactive”. Moreover, the result in [5], in experiment [6] and in experiment [8] was inactive.
With `COCC(=O)O`, the Potency entry in experiment [1], in experiment [2], in [9], in experiment [3] and in experiment [4] was “inactive” each time. The result in experiment [5], in experiment [6] and in [8] was inactive.
On to `Clc1cc(Cl)c(Cl)cc1Cl`, for which the Potency entry in [1], in experiment [2], in [9], in experiment [3], in experiment [4] and in experiment [7] was “inactive” throughout. The compound was called inactive in experiment [5], in experiment [6] and in experiment [8].
As to `CC1(C)O[C@@H]2C[C@H]3[C@@H]4C[C@H](F)C5=CC(=O)CC[C@]5(C)[C@H]4[C@@H](O)C[C@]3(C)[C@]2(C(=O)CO)O1`, the Potency entry in [1], in experiment [2], in experiment [3] and in [4] was “inactive” each time. The outcome in experiment [5] and in experiment [6] was inactive.
Take `CC(C)(CO)COC(=O)C(C)(C)CO`: the Potency result in experiment [1], in experiment [2], in [3], in experiment [4] and in experiment [7] was “inactive” throughout. Besides, the compound was called inactive in [5], in experiment [6] and in experiment [8].
Take `O=S(=O)(Oc1ccc(Cl)cc1Cl)c1ccccc1`: the Potency entry in [2], in [3] and in [7] was “inactive” throughout. Besides, in experiment [10], the Potency is 27.8 µM (active) and 61.1 µM (active). In addition, the compound was classed as inactive in experiment [5], in [6] and in experiment [8].
`CCCCCCC(C)(C)S`: the Potency result in experiment [2], in [3] and in experiment [4] was “inactive” throughout. Also, the compound was called inactive in experiment [5], in [6] and in [8].
In the case of `CC(C)(N=C=O)c1cccc(C(C)(C)N=C=O)c1`, the Potency entry in experiment [2], in [3], in experiment [4] and in experiment [7] was “inactive” in each case. Also, the outcome in experiment [5] and in experiment [6] was inactive.
With `CC1=C(/C=C/C(C)=C/C=C/C(C)=C/CO)C(C)(C)CCC1`, the Potency result in [2], in experiment [9], in experiment [3], in experiment [4] and in [7] was “inactive” in each case. Moreover, the result in experiment [5], in experiment [6] and in [8] was inactive.
